# Screening data: PubChem, Sanford-Burnham Center for Chemical Genomics
# KKLEB cytotox: cytotoxicity in KKLEB CF airway cells, primary screen, cytotoxicity control for CF NF-kB inhibitor project, cell-based, uHTS, fluorescence assay plates; KKLEB CF airway cells viability, ATPlite luminescence, overnight; hits give low values; cells stimulated with P. aeruginosa culture filtrate; activity change (cytotoxicity), % at 5 µM; actives 0.36% (n = 360,000); AID 602141, 2011;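 active = corrected activity change at or below -50% at 5 µM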
# CF NFkB block: inhibitors of PAF-induced NF-kB signaling, primary screen, cell-based, GFP fluorescence, uHTS; actives 0.86% (n = 360,000); inhibition, % at 5 µM; KKLEB NF-kB-GFP reporter, GFP fluorescence overnight;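 active = at least 50% inhibition at 5 µM, scaled per plate between neutral and stimulator controls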;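 also: PAF is a Pseudomonas aeruginosa culture filtrate used as stimulus; plate controls were PAF-stimulated DMSO wells for no effect and unstimulated DMSO wells for full effect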
# Peg3 promoter: Peg3 promoter-driven luciferase inhibitors, primary screen, cell-based, HeLa, luciferase luminescence | inhibition, % at 20 µM | actives 1.7% (n = 360,000) | AID 588405, 2011 | HeLa PEG-Prom luciferase reporter, overnight;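 active = inhibition of at least 50% at 20 µM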
# HIF-2a inh: HIF-2a reporter inhibitors, primary screen, luminescence, 786-0 RCC cells; AID 624352, 2012; 786-0 RCC cells HIF-2a reporter, luciferase luminescence, overnight; actives 0.72% (n = 360,000); inhibition, % at 18.8 µM;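 active = inhibition of the luminescence signal of 40% or more relative to plate controls, in a single-dose primary screen at 18.75 µM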
# TWEAK-Fn14 inh: inhibitors of TWEAK-Fn14 signaling, primary screen, luciferase reporter cells, uHTS | inhibition, % at 10 µM | TWEAK-stimulated Fn14 reporter cells, luciferase luminescence, 8 h | actives 2% (n = 360,000); in the data active = inhibition above about 50%
# TROY signal inh: inhibitors of TROY-driven NF-kB signaling, primary screen, Q293 LMP1-TROYcd cells, NF-kB luciferase, uHTS; Q293 LMP1-TROYcd NF-kB luciferase reporter, 4 h; inhibition, % at 10 µM; actives 0.98% (n = 360,000);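 active = compounds whose plate-normalised and pattern-corrected inhibition of the luciferase reporter signal at the single screening dose is 50% or more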
# Numbers without * were called inactive; . = not tested or not shown. Shown are actives, neighbours in structure and some others; about 3.9% of the full set was active somewhere.
SMILES,KKLEB cytotox,CF NFkB block,Peg3 promoter,HIF-2a inh,TWEAK-Fn14 inh,TROY signal inh
N=c1sc2ccccc2n1-c1ccccc1,0.1,2.2,21.6,-13.3,-28.3,-0.2
CCOC(=O)c1ccc(NC(C)=O)c([N+](=O)[O-])c1,-12.0,13.5,9.0,12.5,58.9*,68.8*
O=C(c1n[nH]c(=O)c2ccccc12)N1CCN(Cc2ccc3c(c2)OCO3)CC1,3.6,5.5,6.4,13.9,1.9,6.4
Cc1ccc(NC(=O)CSCc2cc(=O)n3cc(C)sc3n2)cc1,3.8,-16.0,-2.3,-0.9,-7.8,12.3
C(=N\N1CCN(Cc2cccc3ccccc23)CC1)/c1cccs1,7.4,-4.8,2.7,-25.5,-24.5,-1.0
NC(Cc1ccc(C(F)(F)F)cc1)c1csc(Nc2ccc(C(=O)NCc3ccco3)cn2)n1 (configuration not stated),-2.8,1.0,86.2*,-10.1,-13.3,-4.1
Cc1cccc(OC2(c3ccccc3)OC(=O)c3ccccc32)c1C (configuration not stated),16.5,1.9,31.6,11.2,16.2,8.0
N/C(=N\OC(=O)c1cccc(F)c1)c1ccccn1,-5.5,-18.5,-14.1,5.2,84.0*,61.0*
CC(C)c1ccc(C(=O)N2CCCC(c3cc(C(=O)NCc4ccccc4)no3)C2)cc1 (configuration not stated),-21.1,13.5,14.5,11.7,18.0,20.7
COc1cc(NC(=O)Nc2ccccc2)c(OC)cc1NC(=O)CN1CCCCC1,12.3,-15.0,-32.5,-40.9,78.0*,.
CCOC(=O)C/C(C)=N\Nc1nc(-c2ccccc2)cs1,5.9,9.8,-43.9,-14.9,50.8*,40.3
C=CCc1c(C)nc(C)nc1N/N=C/c1ccc([N+](=O)[O-])cc1,8.8,-13.7,9.8,18.4,3.3,1.1
COCc1nc2oc3ccc(C)cc3c(=O)c2cc1C(=O)OC,0.1,-37.9,-318.0,-335.7,-20.4,-85.7
c1ccc(-c2nc3ccccc3o2)nc1,3.5,-19.4,-176.6,-157.8,-2.5,-48.4
O=C1CC(Sc2nnnn2C2CCCCC2)C(=O)N1c1ccccc1 (configuration not stated),-3.8,-6.1,84.9*,15.1,-8.9,-12.0
COc1ccc(N2C(=O)C(Cl)=C(N(CCO)Cc3ccccc3)C2=O)cc1,11.8,-16.4,16.7,17.2,8.0,11.3
COc1ccc(-c2ccccc2)cc1NC(=O)[C@@H]1O[C@H](CO)[C@@H](O)[C@H]1O,0.9,17.7,2.5,-1.5,-7.4,8.2
Cc1ccc(C(C)C)c(OCC(=O)Nc2sc3c(c2C#N)CC(C)(C)NC3(C)C)c1,-14.9,21.4,31.6,12.2,50.1*,47.4
Nc1ccn(C2OC(CO)C(O)C2O)c(=O)n1 (configuration not stated),11.2,-38.8,39.8,9.1,-95.2,-10.4
COc1ccc(-c2cc(CNC(=O)CCl)on2)cc1,5.1,-37.8,-28.2,1.2,76.4*,.
O=C(c1ccc(S(=O)(=O)Cc2ccccc2Cl)c([N+](=O)[O-])c1)N1CCN(c2ccccn2)CC1,-21.0,44.7,38.8,12.7,68.8*,37.6
COc1cc(OC)cc(C(=O)Nc2ccc3c(c2)CCCN3C(=O)c2cccs2)c1,2.6,-5.1,-7.8,-18.6,-16.7,17.4
COc1cc(/C=C/c2nc3ccccc3c(=O)[nH]2)cc(Cl)c1O,-5.5,19.8,-38.4,-13.1,-27.5,-34.0
CC(C)NC(=O)c1cc(C(=O)c2cc(Cl)ccc2O)coc1=N,5.7,-6.2,6.7,24.4,68.7*,20.6
COc1ccc(-c2cc3c(=O)n(CC(=O)NCCCc4ccccc4)ncn3n2)cc1,-17.3,2.4,-85.0,-196.9,9.3,-33.7
SMILES,KKLEB cytotox,CF NFkB block,Peg3 promoter,HIF-2a inh,TWEAK-Fn14 inh,TROY signal inh
Cc1ccc(/C=C/C(=O)c2ccccc(=O)c2O)c(C)c1,1.1,-28.7,-78.2,35.8,87.4*,72.8*
COc1ccc(S(=O)(=O)N2CCN(CCC(=O)Nc3ccc(F)cc3)CC2)cc1,15.6,-12.8,5.5,6.1,14.0,11.8
Oc1c(N=Nc2ccc(F)cc2)ccc2ccccc12,-23.1,3.1,-177.5,-135.0,54.4*,38.4
COc1cc(C(=O)OCC(=O)c2cc(C)n(CC3CCCO3)c2C)cc(OC)c1C (configuration not stated),-2.3,28.2,-68.0,-37.9,18.0,-5.4
Cc1cccnc1C(NC(=O)C1CCN(CCOc2ccc(Cl)cc2Cl)CC1)c1ccc(Cl)cc1 (configuration not stated),-19.2,15.8,76.9*,-24.1,-12.1,4.1
CC(C)(C)OC(=O)NCCCCCNC(=O)c1[nH]cnc1C(=O)Nc1ccccc1,3.7,0.0,33.0,13.5,32.5,10.3
CS(=O)(=O)N1CCN(c2ccc([N+](=O)[O-])c(NCc3ccccc3)c2)CC1,-5.1,5.7,28.2,14.2,75.4*,.
CC(C)(C)NC(=S)Nc1ccc(Nc2ccccc2)cc1,14.0,-22.8,-47.6,-83.5,55.8*,-61.5
CCCNC(=O)c1ccc(-c2nc3ccccc3s2)s1,-49.6,-38.9,-80.9,-53.4,51.7*,.
CC(C)(C)OC(=O)NCCCC[C@@H](C(=O)NCCCCCCCCCCC(=O)N1CCN(C(=O)OC(C)(C)C)CC1)n1cc(CCCC(=O)O)nn1,-2.1,-0.4,0.5,3.5,-2.6,11.9
COc1cc(/C=C/C(=O)c2cccc([N+](=O)[O-])c2)cc(OC)c1OC,-2.8,24.1,105.2*,38.1,38.2,35.9
COc1cc(Cl)c(S(=O)(=O)NCc2cccnc2)cc1Cl,2.3,-4.1,-1.1,0.3,84.1*,53.8*
O=C(Nc1cccc2ccccc12)N(c1ccccc1)c1ccccc1,9.8,8.3,4.0,14.0,-1.4,14.5
CCc1ccc(OCC(=O)c2c(O)c3ccccc3oc2=O)cc1,5.9,22.8,-1.7,-11.7,15.8,58.7*
Cc1cc(/C=C2\SC(=S)N(C)C2=O)c(C)n1-c1ccc(O)cc1,-3.8,-7.6,62.1*,45.4*,104.0*,81.7*
Cc1csc(NC(=O)c2nc3nccc(C)n3n2)n1,-0.6,1.0,-122.6,-106.5,5.9,-34.2
CC(C)(C)NCC(O)CON=C1c2ccccc2-c2ccccc21 (configuration not stated),-0.7,-22.9,84.4*,24.9,-7.5,-32.2
CC(C)=CCc1c(O)c(CC=C(C)C)c2c(c1O)C(=O)CC(c1ccc(O)cc1)O2 (configuration not stated),-8.4,26.8,5.6,-34.0,8.7,2.9
CCOC(=O)c1[nH]c2cc3c(cc2c1NC(=O)CN1CCc2ccccc2C1)OCO3,-4.0,-2.4,67.6*,-7.6,35.4,-44.9
COc1ccccc1CNc1nc(NCc2ccc3occc3c2)c2sccc2n1,-18.4,13.2,90.5*,8.8,27.3,38.4
CCOC(=O)N1CCN(C(=O)c2ccc(Cn3c(=S)[nH]c4cc(OCC)c(OCC)cc4c3=O)cc2)CC1,0.0,-1.2,10.5,24.9,36.6,57.7*
